In PubChem BioAssay AID1578 (Sanford-Burnham Center for Chemical Genomics, 2009) one finds inhibition data, which are given here for 63 compounds.

In all, about 290,000 compounds went through this assay and about 3,000 (1%) were called active. Shown is part of a subset that was picked to be rich in actives. Unmarked numbers belong to inactive results. Cut-off read from the data, not from the text of the source: active = inhibition mostly above about 36% (no sharp cut-off); inactive = mostly below about 34%.

This assay is described as follows: inhibition of NOD1-driven NF-kB reporter – cell-based, luminescence, uHTS, primary screen (AID 1578).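 Note: HEK-293T reporter cells stimulated with the NOD1 agonist gamma-tri-DAP.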 Particulars: NOD1-driven NF-kB luciferase reporter cells, at 4 µM, stronger effect = higher value. (Reporter assays use an easily measured gene product as a stand-in for the process of interest.)
A word on the inhibition: it is the relative decrease from the control value, in per cent. For the compound `CCN(c1ccccc1)S(=O)(=O)c1cccc(C(=O)N2CCN(S(=O)(=O)c3ccccc3)CC2)c1`, the inhibition was -20.1%. The result for `O=C(Nc1nc2ccccc2s1)c1ccc([N+](=O)[O-])o1` reads 6.5%. As for `C=CCn1c(=O)c2c3c(sc2n2c(Nc4ccc(C(=O)OCC)cc4)nnc12)CCCC3`, the figure is -30.7%. For `Cc1c(CCO)c(=O)n2c([nH]c3ccccc32)c1C#N`, the inhibition is 1.6%. Consider `CC(NC(=O)Cn1nc(C(=O)O)c2ccccc2c1=O)C12CC3CC(CC(C3)C1)C2` (stereo not drawn), for which the inhibition is -19.8%. As for `COc1cc(/C=C/C(=O)Nc2nc3ccc(S(=O)(=O)N(C)C)cc3s2)cc(OC)c1OC`, the figure is 28.3%; as for `CCN1CCN(CCOCCOc2ccccc2)CC1`, 75.5% (active). `COc1ccc(Nc2ncnc3ccc([N+](=O)[O-])cc23)c(OC)c1`: the inhibition is 7%. Take `CN1c2ccsc2/C(=N/Nc2ccc(F)cc2)CS1(=O)=O`: the inhibition was -1.7%.

On to `CC(=O)N/N=C(\C)CCc1ccccc1`, for which the inhibition was -4.4%. As for `Cc1nc2cc(NS(=O)(=O)c3c(C)c(C)cc(C)c3C)ccc2s1`, the inhibition was 22.1%. As for `FC(F)(F)c1cc(-c2ccccc2)nc(N2CCCCCC2)n1`, the figure is 37.9% (active). As for `CCOC(=O)N1CCN(C(=O)CSCC(=O)Nc2nc(-c3ccc(C)cc3)cs2)CC1`, the figure is 13.3%; as for `COC(=O)c1ccc(CNC(=O)N2CCN(S(=O)(=O)c3ccc(C)cc3)CC2)cc1`, -19.3%. For the compound `O=C(O)CSc1c(-c2ccccc2)c2cc(Cl)ccc2[nH]c1=O`, the inhibition is -28.5%. `CCOC(=O)c1c(C)nc2sc(C(N)=O)c(N)c2c1-c1ccccc1`: the inhibition is 31%.

As for `O=C(/C=C/c1ccc(OC(F)F)cc1)Nc1cccc(S(=O)(=O)NC2=NCCCCC2)c1`, the inhibition is -43.6%. As for `COc1cccc(-c2cc(C(F)(F)F)nc(-n3cncn3)n2)c1`, the inhibition is 97.6% (active). The result for `Brc1ccccc1-n1nnc(-c2nccs2)n1` reads -44.7%; that for `Cc1cc(C)n(-c2nc3c(c(=O)[nH]c(=O)n3C)n2C(C)C)n1`, 5.7%.

`O=C(C1=NN[C@@H]2C(=O)N(c3cccc(C(F)(F)F)c3)C(=O)[C@H]12)c1ccc2ccccc2n1`: the inhibition was 87.5% (active). The result for `Cn1c(=O)c2c(nc(N/N=C/c3ccc(OC(=O)c4ccco4)cc3)n2Cc2ccc(F)cc2)n(C)c1=O` reads 33.2%; that for `Cc1ccc(NC(=O)c2cncc(Br)c2)nc1`, -55.8%; that for `Cn1c(=O)oc2cc(S(=O)(=O)NCCC(=O)N3CCN(c4ccccc4)CC3)ccc21`, -5.7%. The result for `Nc1ccc2c3c(cccc13)C(=O)N(c1ccccc1)C2=O` reads -19.1%; that for `COc1cccc(/C=C2\SC(=S)N(CCCC(=O)N3CCCCC3)C2=O)c1`, 0%; that for `COc1cccc(C(=O)Nc2ccc3c(c2)CCCN3C(=O)c2cccs2)c1OC`, 56.1% (active). Regarding `CC1CCCC(NC(=O)COC(=O)Cc2cn3ccsc3n2)C1C` (stereo not drawn), the inhibition was 6.7%. As for `CC1CCN(C(=O)c2cc3ccccc3c(=O)o2)CC1`, the figure is -21.4%; as for `Cc1nc2ccc(S(=O)(=O)Nc3cccc(-c4nc5cccnc5s4)c3C)cc2s1`, -33.3%; as for `O=C(COC(=O)c1ccco1)Nc1ccccc1[N+](=O)[O-]`, -4.7%. Take `C/C(=N\NC(N)=O)c1ccccc1`: the inhibition is -34.5%. With `COc1ccc2c(c1)c(CC(=O)Nc1ccc(C)cc1)c(C)n2C(=O)c1ccc(Cl)cc1`, the inhibition was 24.5%.

Regarding `O=C(CCl)Nc1ccc(N2CCCCCC2)cc1`, the inhibition is 65.3% (active). The result for `COCCCNC(=S)NNC(=O)Cn1nc(C)c(Br)c1C` reads 0.3%. The result for `COc1cccc(OCc2cc(C(=O)NCc3ccc4c(c3)OCO4)no2)c1` reads -60.1%; that for `CC1Cc2ccccc2N1c1ncnc2nc[nH]c12` (stereo not drawn), 71.8% (active). As for `CC1CC(C)CN(S(=O)(=O)c2ccc(Oc3ccc([N+](=O)[O-])cc3)cc2)C1` (stereo not drawn), the figure is 36.9%; as for `Cc1cc(NC(=O)c2ccc(Br)o2)ccc1NC(=O)c1ccco1`, -55.3%; as for `CCOC(=O)c1[nH]c(C)c(C(=O)OCC)c1C`, -5.4%.

For `COc1cccc(C2C(C#N)=C(N)Oc3cc(C)n(Cc4ccccn4)c(=O)c32)c1OC` (stereo not drawn), the inhibition is -19.6%.

Consider `COC(=O)c1ccccc1NS(=O)(=O)c1ccc(NC(C)=O)cc1`, for which the inhibition is 0.6%. As for `C=CCNC(=S)N/N=C/c1ccc(C(F)(F)F)cc1`, the figure is 52.7% (active); as for `CN1C2=CC=CC=CC2=[N+](C)C12C=CC(=[N+]([O-])[O-])C=C2[N+](=O)[O-]` (stereo not drawn), -35.5%; as for `CCc1nnc(NC(=O)C2CCN(c3cnccn3)CC2)s1`, -4.1%.

In the case of `O=C1C(N2CCOCC2)=C(n2nnc3ccccc32)C(=O)c2ccccc21`, the inhibition is 101% (active). The result for `Cc1ccccc1NC(=O)C(=Cc1ccc(C(=O)O)cc1)C(=O)Nc1ccccc1C` reads 39.4% (active); that for `COc1ccccc1/C=N/N(C(C)=O)c1nc(-c2ccc(F)cc2)cs1`, 9.4%. The result for `CCOC(=O)c1c(NC(=O)C(=O)N/N=C/c2ccccc2OC)sc2c1CCCCC2` reads 7.6%; that for `CCOC(=O)CSc1nc(-c2ccccc2)nc2ccc(F)cc12`, -21.7%. `COc1ccccc1N1CCN(C(=O)c2sc3nc(C)nc(N4CCN(c5ccccn5)CC4)c3c2C)CC1`: the inhibition is 33.2%. `CC(C)(C)n1nnnc1C(c1ccc(C(F)(F)F)cc1)N(Cc1ccc(F)cc1)Cc1ccco1` (stereo not drawn): the inhibition was -13.2%.

As to `COC(=O)c1c(N)sc(C(=O)NCCc2ccccc2)c1C`, the inhibition is 69.8% (active). The result for `O=C(CSc1nc(-c2ccccc2)c(-c2ccccc2)[nH]1)Nc1ccc2c(c1)OCO2` reads -5.7%. As to `COc1ccc(NC(=O)c2ccccc2NS(=O)(=O)c2ccc(C)cc2)c([N+](=O)[O-])c1`, the inhibition is 58.5%. As for `O=C(C1=NN[C@@H]2C(=O)N(c3ccccc3C(F)(F)F)C(=O)[C@H]12)c1ccc2ccccc2n1`, the inhibition is -11.3%. With `CC(O)CNc1ncnc2cc(-c3ccc(F)cc3)sc12` (stereo not drawn), the inhibition was -11.1%.

`Cc1nn(Cc2ccccc2)c(C)c1/C=N/NC(=O)c1cccnc1`: the inhibition is 25.8%.

For the compound `C#CCN1C(=O)C(O)(CC(=O)/C=C/c2ccco2)c2ccccc21` (stereo not drawn), the inhibition is -14.4%.

Turning to `COc1ccc([C@@H]2[C@@H]3C(=O)N(C(C)(C)C)C(=O)[C@@H]3[C@]3(Cc4ccc(Cl)cc4)C(=O)N(c4cccc(C)c4)C(=O)N23)cc1`, the inhibition was 13.2%. Take `O=C(NC(=S)NCCc1ccccc1)c1ccco1`: the inhibition is -69.5%. The result for `CCCCC(=O)Nc1nc2c(s1)COc1ccccc1-2` reads 62.4% (active); that for `CCC1(c2ccccc2)NC(=O)N(CC(=O)NCc2ccccc2OC)C1=O` (stereo not drawn), 0.8%.
